Source: PubChem BioAssay (EPA / NIEHS)
“And” between values parts separate entries of the source, which are not always exact repeats. Equal entries are not always repeated. The source holds several records for some structures; these can differ, active in one and inactive in another. The source made the active and inactive calls. The calls were made as follows: active = hit-call score of the fitted dose curve at least 0.9, where 1 is the maximum; inactive = score below 0.9.

Columns and labels:
[1] = target: Transcription factor E2F1 (Homo sapiens) (UniProt Q01094); experiment: ATG_E2F_CIS: Attagene CIS-FACTORIAL HepG2 Assay for human E2F Transcription Factor 1 (AID 2282935); details: HepG2 Attagene cis-reporter, E2F reporter RNA transcripts; actives raise or lower the signal
Sequence of Transcription factor E2F1 (Homo sapiens) (Q01094 whole entry, looked up): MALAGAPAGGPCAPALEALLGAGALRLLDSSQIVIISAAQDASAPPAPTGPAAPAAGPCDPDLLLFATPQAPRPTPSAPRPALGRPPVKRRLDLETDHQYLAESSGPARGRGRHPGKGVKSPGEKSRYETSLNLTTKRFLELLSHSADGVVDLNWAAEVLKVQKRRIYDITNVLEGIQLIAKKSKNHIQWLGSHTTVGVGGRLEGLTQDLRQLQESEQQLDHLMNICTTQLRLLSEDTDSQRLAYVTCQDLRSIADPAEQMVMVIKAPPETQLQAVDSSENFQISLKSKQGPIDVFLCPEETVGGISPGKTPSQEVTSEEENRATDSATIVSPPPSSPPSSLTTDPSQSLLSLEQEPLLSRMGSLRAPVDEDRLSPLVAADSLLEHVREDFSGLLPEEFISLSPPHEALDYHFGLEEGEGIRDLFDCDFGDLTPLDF
Method in brief: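 In this cis-factorial format, endogenous factor activity drives transfected reporters in HepG2; transcripts collected at 24 h are quantified by fluorescence after RT-PCR and capillary separation.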

[2] = ATG_E_Box_CIS: Attagene CIS-FACTORIAL HepG2 Assay for human Enhancer Box (E-box) (AID 2282936); details: HepG2 E-box cis-reporter transcription, actives raise or lower the signal
Method in brief: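 Measured 24 h post-dosing in HepG2 cells transfected with multiple cis-regulated reporter units, signal being reporter mRNA induction detected by fluorescent RT-PCR with capillary electrophoresis; gain or loss fitted against DMSO.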

[3] = ATG_M_61_CIS: Attagene CIS-FACTORIAL HepG2 Assay for M61 Transcription Factor (Internal Marker) (AID 2282937); details: HepG2 Attagene CIS-FACTORIAL M61 internal marker reporter; actives raise or lower the signal
Method in brief: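 Readout: fluorescent reporter mRNA fragments resolved by capillary electrophoresis after RT-PCR. Transiently transfected human HepG2 cells carried MRTU constructs reporting endogenous TF activity; 24 h chemical exposure; gain or loss of signal fitted relative to DMSO.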

[4] = ATG_EGR_CIS: Attagene CIS-FACTORIAL HepG2 Assay for human Early Growth Response 1 (EGR1) (AID 2282938); details: HepG2 Attagene CIS-FACTORIAL EGR reporter mRNA; actives raise or lower the signal
Method in brief: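 Read-out: fluorescent reporter-mRNA fragments resolved by capillary electrophoresis after RT-PCR, 24 h post-dose in transiently transfected HepG2. Endogenous transcription-factor activity reported via cis-element-regulated reporter units; gain or loss fitted relative to DMSO.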

[5] = ATG_ERE_CIS: Attagene CIS-FACTORIAL HepG2 Assay for Estrogen Response Element (ERE) (AID 2282940); details: HepG2 ERE cis-reporter, Attagene RNA transcript; actives raise or lower the signal
Method in brief: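 Fluorescence of capillary-separated, FAM-labelled reporter cDNA fragments indicates reporter mRNA levels in HepG2 cells exposed to chemicals for 24 h. Transient transfection with cis-regulated units; data fitted in both directions against DMSO.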

[6] = ATG_Ets_CIS: Attagene CIS-FACTORIAL HepG2 Assay for human Erythroblast Transformation Specific (ETS) (AID 2282941); details: HepG2 ETS cis-reporter transcription, actives raise or lower the signal
Method in brief: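 Endogenous transcription factor activity read as reporter mRNA via RT-PCR and capillary electrophoresis, with gain or loss fitted bidirectionally against DMSO. Human HepG2 liver cells, transiently transfected CIS reporter constructs, 24 h exposure.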

[7] = ATG_FoxO_CIS: Attagene CIS-FACTORIAL HepG2 Assay for human Forkhead box O (FoxO) (AID 2282943); details: HepG2 Attagene cis-reporter, FoxO element, mRNA; actives raise or lower the signal
Method in brief: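 24 h chemical exposure, HepG2 with transient cis-MRTU transfection. RNA extraction, oligo(dT) RT, reporter-specific PCR, primer-extension labelling, HpaI digestion, CE fragment analysis; bidirectional fit, DMSO baseline.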

[8] = ATG_GATA_CIS: Attagene CIS-FACTORIAL HepG2 Assay for human GATA Binding Protein (AID 2282944); details: HepG2 GATA cis-element reporter, Attagene multiplex mRNA; actives raise or lower the signal
Method in brief: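 After transfecting HepG2 cells with multiple cis-regulated reporter units, chemicals are dosed for 24 h; isolated RNA undergoes RT-PCR and fluorescent labeling before capillary electrophoresis, with activity expressed against DMSO.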

[9] = ATG_GLI_CIS: Attagene CIS-FACTORIAL HepG2 Assay for human Zinc Finger Protein GLI1 (AID 2282945); details: HepG2, Attagene cis-factorial reporter mRNA, GLI element; actives raise or lower the signal
Method in brief: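 HepG2 cells transiently transfected with cis-promoter multiplexed reporter units report endogenous transcription factor activity. After 24 h chemical exposure, reporter mRNA was quantified by RT-PCR, 6-FAM labelling, HpaI digestion and capillary electrophoresis, with bidirectional fitting against DMSO.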

[10] = ATG_ISRE_CIS: Attagene CIS-FACTORIAL HepG2 Assay for human Interferon Regulatory Factor 1 (IRF1) binding to an Interferon-Stimulated Response Element (ISRE) (AID 2282948); details: HepG2 ISRE cis-reporter (Attagene), mRNA transcription readout; actives raise or lower the signal
Method in brief: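 Endogenous transcription factor activity read as reporter transcript abundance via RT-PCR and capillary electrophoresis. HepG2 cells transiently transfected, 24 h chemical exposure. Gain or loss fitted against DMSO baseline.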

[11] = ATG_M_32_CIS: Attagene CIS-FACTORIAL HepG2 Assay for M32 Transcription Factor (Internal Marker) (AID 2282949); details: HepG2 Attagene cis-factorial M32 reporter, mRNA; actives raise or lower the signal;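 also: background control marker of the multiplexed CIS panel rather than a real target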
Method in brief: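 Transient MRTU transfection of HepG2; 24 h compound treatment; TriZol RNA, oligo(dT) RT, reporter PCR, 6-FAM primer extension, HpaI cut, CE. Gain/loss of signal vs DMSO.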

[12] = ATG_M_06_CIS: Attagene CIS-FACTORIAL HepG2 Assay for M06 Transcription Factor (Internal Marker) (AID 2282950); details: HepG2 Attagene CIS-FACTORIAL M06 internal marker reporter; actives raise or lower the signal
Method in brief: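 HepG2 liver cells, 24 h exposure. Reporter transcripts from transfected cis-element constructs quantified by RT-PCR/capillary electrophoresis fluorescence. Bidirectional curve fit against DMSO.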

[13] = target: Hypoxia-inducible factor 1-alpha (Homo sapiens) (UniProt Q16665); experiment: ATG_HIF1a_CIS: Attagene CIS-FACTORIAL HepG2 Assay for human Hypoxia Inducible Factor 1 (HIF1A) (AID 2282951); details: HepG2 Attagene cis-factorial HIF1a reporter transcription; actives raise or lower the signal
Sequence of Hypoxia-inducible factor 1-alpha (Homo sapiens) (Q16665 whole entry, looked up): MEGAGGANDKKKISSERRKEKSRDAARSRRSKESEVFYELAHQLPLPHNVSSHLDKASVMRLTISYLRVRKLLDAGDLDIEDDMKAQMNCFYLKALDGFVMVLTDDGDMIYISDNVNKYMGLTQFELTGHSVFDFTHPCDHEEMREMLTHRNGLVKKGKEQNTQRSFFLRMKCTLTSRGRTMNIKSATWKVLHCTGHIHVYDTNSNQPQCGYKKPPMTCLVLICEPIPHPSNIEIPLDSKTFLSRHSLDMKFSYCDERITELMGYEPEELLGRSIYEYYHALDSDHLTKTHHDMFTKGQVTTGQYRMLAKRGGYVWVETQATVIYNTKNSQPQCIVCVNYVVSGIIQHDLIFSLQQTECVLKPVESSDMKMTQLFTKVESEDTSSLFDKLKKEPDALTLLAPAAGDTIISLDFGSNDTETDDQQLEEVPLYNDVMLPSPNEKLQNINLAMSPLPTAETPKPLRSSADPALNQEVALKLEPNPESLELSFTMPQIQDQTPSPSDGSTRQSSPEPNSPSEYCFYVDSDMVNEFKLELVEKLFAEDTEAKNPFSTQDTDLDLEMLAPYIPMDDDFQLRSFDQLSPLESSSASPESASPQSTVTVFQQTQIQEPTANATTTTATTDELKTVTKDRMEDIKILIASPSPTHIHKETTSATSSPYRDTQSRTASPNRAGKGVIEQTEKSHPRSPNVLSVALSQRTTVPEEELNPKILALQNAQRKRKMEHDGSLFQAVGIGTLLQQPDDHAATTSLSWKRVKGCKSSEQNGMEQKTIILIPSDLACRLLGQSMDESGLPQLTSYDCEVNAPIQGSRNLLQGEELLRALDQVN
Method in brief: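 RT-PCR/capillary electrophoresis fluorescence readout of reporter transcripts from endogenous-TF-driven cis elements in transfected HepG2 cells, 24 h exposure; activity fitted in both directions against DMSO controls.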

[14] = target: Hepatocyte nuclear factor 6 (Homo sapiens) (UniProt Q9UBC0); experiment: ATG_HNF6_CIS: Attagene CIS-FACTORIAL HepG2 Assay for human Hepatocyte Nuclear Factor 6 (HNF6) (AID 2282952); details: HepG2 Attagene cis-factorial HNF6 reporter transcription; actives raise or lower the signal
Sequence of Hepatocyte nuclear factor 6 (Homo sapiens) (Q9UBC0 whole entry, looked up, the tested form may be a part): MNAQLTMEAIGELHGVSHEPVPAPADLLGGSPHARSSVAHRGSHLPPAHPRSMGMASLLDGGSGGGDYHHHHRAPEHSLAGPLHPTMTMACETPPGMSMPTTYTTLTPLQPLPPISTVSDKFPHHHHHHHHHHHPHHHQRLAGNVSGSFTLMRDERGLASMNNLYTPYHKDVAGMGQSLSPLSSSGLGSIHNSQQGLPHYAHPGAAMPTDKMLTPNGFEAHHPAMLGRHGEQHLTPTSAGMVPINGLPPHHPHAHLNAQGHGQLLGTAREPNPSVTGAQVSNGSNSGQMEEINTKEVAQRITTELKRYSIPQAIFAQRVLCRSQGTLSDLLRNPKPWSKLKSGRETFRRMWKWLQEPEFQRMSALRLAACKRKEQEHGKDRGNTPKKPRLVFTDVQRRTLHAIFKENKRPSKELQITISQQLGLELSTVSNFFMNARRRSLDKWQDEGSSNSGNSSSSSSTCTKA
Method in brief: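 First, HepG2 cells were transfected with the multiplexed cis reporter library and dosed with chemical for 24 h. Next, RNA was reverse-transcribed, PCR-amplified and fluorescently labelled. Finally, HpaI-digested fragments were read by capillary electrophoresis.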

[15] = target: Heat shock factor protein 1 (Homo sapiens) (UniProt Q00613); experiment: ATG_HSE_CIS: Attagene CIS-FACTORIAL HepG2 Assay for human Heat Shock Transcription Factor 1 (HSE) (AID 2282953); details: HepG2 HSE cis-reporter, Attagene RNA transcription; actives raise or lower the signal
Sequence of Heat shock factor protein 1 (Homo sapiens) (Q00613 whole entry, looked up, the tested form may be a part): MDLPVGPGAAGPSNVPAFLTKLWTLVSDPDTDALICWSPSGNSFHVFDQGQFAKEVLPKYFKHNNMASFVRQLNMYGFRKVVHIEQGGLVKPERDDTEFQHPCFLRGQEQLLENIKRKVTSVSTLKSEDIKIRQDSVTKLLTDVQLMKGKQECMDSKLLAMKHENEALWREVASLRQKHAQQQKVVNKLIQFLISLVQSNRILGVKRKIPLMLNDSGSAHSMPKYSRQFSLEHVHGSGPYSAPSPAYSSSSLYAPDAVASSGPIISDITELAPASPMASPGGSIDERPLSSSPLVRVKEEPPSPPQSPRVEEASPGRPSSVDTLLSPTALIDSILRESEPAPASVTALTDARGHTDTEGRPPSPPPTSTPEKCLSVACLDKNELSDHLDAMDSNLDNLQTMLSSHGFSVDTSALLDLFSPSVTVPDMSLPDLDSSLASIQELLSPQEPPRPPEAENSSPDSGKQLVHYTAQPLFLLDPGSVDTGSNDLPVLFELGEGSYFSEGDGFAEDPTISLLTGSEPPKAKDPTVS
Method in brief: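 Endogenous transcription factor activity captured via cis-promoter reporter units transfected into HepG2; treatment lasted 24 h. Fluorescence intensity of reporter fragments analysed with bidirectional curve fitting, DMSO baseline.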

[16] = ATG_MRE_CIS: Attagene CIS-FACTORIAL HepG2 Assay for human Metal Responsive Element (MRE) (AID 2282954); details: HepG2 MRE cis-reporter transcription, Attagene multiplex; actives raise or lower the signal
Method in brief: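 Readout: capillary electrophoresis of 6-FAM-labelled, HpaI-digested RT-PCR reporter products. System: HepG2 cells carrying transient multiplexed cis reporters, dosed 24 h. Analysis: bidirectional fit, DMSO baseline.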

[17] = ATG_M_19_CIS: Attagene CIS-FACTORIAL HepG2 Assay for M19 Transcription Factor (Internal Marker) (AID 2282939); details: HepG2 Attagene CIS-FACTORIAL M19 internal marker reporter; actives raise or lower the signal
Method in brief: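 Signals come from fluorescence of labelled reporter-specific PCR fragments resolved by capillary electrophoresis, following 24 h treatment of HepG2 cells transfected with cis-promoter reporter units; activity was fitted in both directions relative to DMSO.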

[18] = target: Hepatocyte nuclear factor 3-beta (Homo sapiens) (UniProt Q9Y261); experiment: ATG_FoxA2_CIS: Attagene CIS-FACTORIAL HepG2 Assay for human Forkhead box A2 (FOXA2) (AID 2282942); details: HepG2 cis-reporter transcription factor activity, 24 h; actives raise or lower the signal
Sequence of Hepatocyte nuclear factor 3-beta (Homo sapiens) (Q9Y261 whole entry, looked up): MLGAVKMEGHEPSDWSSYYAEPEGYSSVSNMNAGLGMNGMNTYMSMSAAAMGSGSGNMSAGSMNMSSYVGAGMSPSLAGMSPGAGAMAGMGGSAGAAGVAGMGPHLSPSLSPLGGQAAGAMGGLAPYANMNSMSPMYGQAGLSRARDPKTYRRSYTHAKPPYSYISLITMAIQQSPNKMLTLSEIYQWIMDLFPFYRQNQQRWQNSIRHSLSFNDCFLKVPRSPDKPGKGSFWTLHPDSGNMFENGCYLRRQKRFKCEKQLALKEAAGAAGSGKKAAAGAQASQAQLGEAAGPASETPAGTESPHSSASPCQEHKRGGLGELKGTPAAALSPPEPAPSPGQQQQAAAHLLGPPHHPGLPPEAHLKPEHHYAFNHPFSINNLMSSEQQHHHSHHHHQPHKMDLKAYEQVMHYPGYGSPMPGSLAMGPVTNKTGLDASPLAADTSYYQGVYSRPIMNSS
Method in brief: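 Readout: fluorescent reporter transcripts resolved by capillary electrophoresis after RT-PCR. Transiently transfected HepG2, 24 h compound exposure, endogenous TF activity at cis promoter elements. Gain or loss of signal fitted relative to DMSO.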

[19] = target: Bile acid receptor (Homo sapiens) (UniProt Q96RI1); experiment: ATG_IR1_CIS: Attagene CIS-FACTORIAL HepG2 Assay for human Nuclear Receptor Subfamily 1 Group H Member 4 (NR1H4), IR1 submotif (AID 2282946); details: IR1 reporter transcription, actives raise or lower the signal
Sequence of Bile acid receptor (Homo sapiens) (Q96RI1 whole entry, looked up): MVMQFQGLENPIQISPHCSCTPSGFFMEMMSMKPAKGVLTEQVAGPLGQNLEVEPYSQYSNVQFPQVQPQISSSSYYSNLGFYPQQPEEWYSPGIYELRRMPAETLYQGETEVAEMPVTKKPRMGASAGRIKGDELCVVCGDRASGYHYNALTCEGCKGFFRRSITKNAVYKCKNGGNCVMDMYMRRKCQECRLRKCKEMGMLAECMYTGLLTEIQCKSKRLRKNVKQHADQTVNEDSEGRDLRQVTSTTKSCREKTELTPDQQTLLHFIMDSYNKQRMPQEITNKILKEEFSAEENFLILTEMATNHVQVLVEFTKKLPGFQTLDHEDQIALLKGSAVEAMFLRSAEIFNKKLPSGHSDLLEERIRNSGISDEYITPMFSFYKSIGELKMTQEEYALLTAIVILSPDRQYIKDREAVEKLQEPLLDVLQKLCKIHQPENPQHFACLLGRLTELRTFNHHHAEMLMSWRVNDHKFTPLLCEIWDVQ
Method in brief: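 Readout: reporter transcript levels by RT-PCR with fluorescent capillary electrophoresis, from HepG2 cells transiently transfected with multiplexed cis-regulated reporters and dosed 24 h. Gain- or loss-of-signal fitted versus DMSO negative control.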

[20] = ATG_GRE_CIS: Attagene CIS-FACTORIAL HepG2 Assay for human Glucocorticoid Response Elements (GRE) (AID 2282947); details: HepG2 GRE cis-reporter, Attagene multiplex mRNA; actives raise or lower the signal
Method in brief: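 HepG2, transient cis-reporter transfection, 24 h. Reporter mRNA: RT-PCR then CE, fluorescence. Fit both directions vs DMSO.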

Measured: AC50

OCCC(F)(F)C(F)(F)C(F)(F)C(F)(F)C(F)(F)C(F)(F)F
active: [1] 136 µM | [5] 33.9 µM and 9.4 µM | [8] 125 µM | [10] 100 µM | [11] 100 µM | [15] 100 µM | [16] 147 µM
inactive: [1] | [2] | [3] | [4] | [6] | [7] | [8] | [9] | [10] | [11] | [12] | [13] | [14] | [15] | [16]

NCC(F)(F)C(F)(F)C(F)(F)C(F)(F)C(F)(F)C(F)(F)C(F)(F)F
inactive: [1] | [2] | [3] | [4] | [17] | [5] | [6] | [18] | [7] | [8] | [9] | [19] | [10] | [12] | [13] | [14] | [15] | [16]

CCCCCCCCOC(=O)CCCCCCCCC(=O)OCCCCCCCC
inactive: [1] | [2] | [3] | [4] | [17] | [5] | [6] | [7] | [8] | [9] | [20] | [10] | [11] | [12] | [13] | [14] | [15] | [16]

c1ccc2cc3c(ccc4ccccc43)cc2c1
inactive: [1] | [2] | [3] | [4] | [6] | [7] | [8] | [9] | [10] | [11] | [12] | [13] | [14] | [15] | [16]
active: [2] 1.59 µM and 4.58 µM and 2.65 µM | [4] 2.26 µM | [5] 2.82 µM [middle of 4 runs] | [13] 3.05 µM and 2.3 µM | [15] 120 µM

CN1CCC[C@H]1c1cccnc1
inactive: [1] | [2] | [3] | [4] | [17] | [5] | [6] | [18] | [7] | [8] | [9] | [10] | [12] | [14] | [16]
active: [5] 49.4 µM

CC(C)(C)c1cc(C(C)(C)C)c(O)c(C(C)(C)C)c1
active: [13] 100 µM | [16] 100 µM and 36.8 µM
inactive: [1] | [2] | [3] | [4] | [17] | [5] | [6] | [7] | [8] | [9] | [20] | [11] | [12] | [13] | [14] | [15]
